This passage reports Percent Effect results from ChEMBL document CHEMBL3988442, “University of Dundee, Small-Polar-MMV Screening Library” (2021).

SMILES strings stand for the structures.

Experiment [1] has as its target T1, Aspartate--tRNA(Asp/Asn) ligase (Mycobacterium tuberculosis (strain ATCC 25618 / H37Rv)) (UniProt P9WFW3). Further: in the data most compounds retested in dose-response had high values.
T1 sequence (whole entry): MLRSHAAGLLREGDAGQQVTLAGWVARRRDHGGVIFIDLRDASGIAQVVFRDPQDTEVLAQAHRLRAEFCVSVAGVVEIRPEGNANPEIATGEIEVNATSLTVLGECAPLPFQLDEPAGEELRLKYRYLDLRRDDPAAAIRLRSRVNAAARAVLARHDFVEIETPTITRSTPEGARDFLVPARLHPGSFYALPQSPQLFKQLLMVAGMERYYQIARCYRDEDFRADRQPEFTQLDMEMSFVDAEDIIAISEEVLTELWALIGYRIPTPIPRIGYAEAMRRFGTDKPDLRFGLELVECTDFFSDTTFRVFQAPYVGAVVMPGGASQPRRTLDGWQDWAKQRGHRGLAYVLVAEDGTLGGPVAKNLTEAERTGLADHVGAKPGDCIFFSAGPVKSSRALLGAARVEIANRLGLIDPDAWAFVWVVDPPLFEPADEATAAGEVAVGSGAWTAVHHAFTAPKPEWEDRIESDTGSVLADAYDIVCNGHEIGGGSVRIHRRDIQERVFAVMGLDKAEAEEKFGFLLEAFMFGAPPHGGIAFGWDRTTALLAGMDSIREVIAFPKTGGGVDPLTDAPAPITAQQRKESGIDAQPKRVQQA
In words: Assay for Asp RNA synthetase-1 from Mycobacterium tuberculosis. In kind it is functional. Details: scale not given: direction of the effect not stated beside the values. The settings on record: 30 µM.

In experiment [2] the target is Shiga toxin 2 (Escherichia coli O157:H7) (UniProt P09385+P09386). In words: E. coli 0.157:H7 Shiga Toxin SOP - stx2 screening assay. Details: scale not given: direction of the effect not stated beside the values. The settings on record: 30 µM. It is filed as functional.

Regarding `CS(=O)(=O)N1CCC(Oc2ccc(C(=O)N3CCSCC3)cc2Cl)CC1`, the Percent Effect in experiment [1] amounted to 1.75%; in experiment [2] it was 11.9%.
As to `CCn1cc2c(n1)CN(CC1CC1)CC2COCC1CC1` (stereo not drawn), the Percent Effect in experiment [1] was -2.72%; in experiment [2], -2.1%.
The like results for `Cc1ccc(C)c(OCCN2CCC(N3CCNC3=O)CC2)c1` were, in that order, 0.583% and -1.43%.
On the same counts, the results for `Cc1cncc(C(=O)N2Cc3ccccc3C3(CCN(C)CC3)C2)c1` are -2.03% and -1.24%.
The like results for `O=C1CC[C@H]2CN(Cc3ccc(Cl)s3)CC[C@H]2N1CCc1c[nH]cn1` were, in that order, 0.912% and -115%.
As for `c1ccc2c(N3CCCC3Cn3cccn3)ncnc2c1` (stereo not drawn), the figures for the Percent Effect in experiment [1] and in experiment [2] were 0% and -23.1%, respectively.
On the same counts, the results for `O=C1OCCN1CCOc1nc(-c2ccccc2Cl)no1` are -7.33% and -14.8%.
The like results for `Cn1ncc2c1C(COCC1CC1)CN(Cc1ccc(F)cc1)C2` (stereo not drawn) were, in that order, -2.09% and -5.43%.
On the same counts, the results for `CN(C)c1cc(CNC(=O)c2cn(-c3ccc(F)cc3)nn2)ccn1` are 1.09% and 6.86%.
`O=C(CCC1CCCC1)NCCn1nc(C2CCNC2)c2cccnc21` (stereo not drawn): the figures for the Percent Effect in experiment [1] and in experiment [2] were -0.368% and -19.4%, respectively.
Take `CCOCCN1CCN(Cc2nc(C3CC3)no2)CC1CC` (stereo not drawn): the results for the Percent Effect in experiment [1] and in experiment [2] were -4.28% and 9.42%, respectively.
On the same counts, the results for `C[C@@H]1CN(C2(C(=O)N3CCOCC3)Cc3ccccc3C2)C[C@H](C)O1` are 0.585% and -11.4%.
On the same counts, the results for `CN(C)C[C@H]1OC[C@@H]2CCN(S(=O)(=O)c3cccs3)C[C@@H]21` are -0.29% and -8.75%.
The like results for `COCCOc1cccc(C(=O)N2CCCC(n3cccn3)C2)c1` (stereo not drawn) were, in that order, 1.18% and -14.5%.
With `O=C(c1cn(-c2cc(N3CCOCC3)ncn2)cn1)N1CCSCC1`, the results for the Percent Effect in experiment [1] and in experiment [2] were -0.834% and -38.5%, respectively.
On the same counts, the results for `CC(O)CN1CCC(CNCc2ccccc2OC(F)(F)F)CC1` (stereo not drawn) are -1.43% and 5.19%.
As to `CCn1nc(C)c2nnn(CC(=O)Nc3cccc(Cl)c3)c(=O)c21`, the Percent Effect in experiment [1] was -0.523%; in experiment [2], -43.6%.
The like results for `CCC(NC(N)=O)c1ccccc1OCC(=O)N1CCCC1` (stereo not drawn) were, in that order, -1.5% and -58.1%.
On the same counts, the results for `CC1CCCN(C(=O)c2cccc(CS(C)(=O)=O)c2)C1` (stereo not drawn) are -4.9% and -32%.
On the same counts, the results for `COCCN(C)CCN1CC2(CCN(C(=O)C3CCOC3)CC2)OC1=O` (stereo not drawn) are -1.75% and -24.2%.
On to `CCc1n[nH]c(C2CN(C(=O)c3nc(C)ncc3Cl)CCO2)n1` (stereo not drawn), for which the Percent Effect was 0% in experiment [1] and -0.974% in experiment [2].
On the same counts, the results for `O=C(NCC(=O)N1CCCCC1)c1ccoc1` are 6.71% and -16.3%.
On the same counts, the results for `O=C(CC1CC1)NCc1cn2c(n1)CN(C(=O)c1cccnc1)CC2` are 3.04% and -29.1%.
The like results for `CCOc1ccccc1C(CC(=O)Nc1ccccc1F)NC(C)=O` (stereo not drawn) were, in that order, -4.12% and 31.5%.
Regarding `CCc1cnc2c(c1Nc1ccncc1)c(=O)n(C)c(=O)n2C`, the Percent Effect in experiment [1] was 0.918%; in experiment [2] it was -8.05%.
On the same counts, the results for `CC(O)CN1CCN(C(=O)CN(C)c2cnccn2)CC1` (stereo not drawn) are 4% and -8.23%.
`O=C(c1coc(COc2cccc(F)c2)n1)N1CC[C@H](O)[C@@H](O)C1`: the results for the Percent Effect in experiment [1] and in experiment [2] were 2.06% and 11.7%, respectively.
With `Cc1csc(N2CCCN(C(=O)C3(C#N)CCCCC3)CC2)n1`, the Percent Effect in experiment [1] was -4.79%; in experiment [2], 27.1%.
On the same counts, the results for `CC(C(N)=O)N(C)CCCc1cc(-c2ccccc2)no1` (stereo not drawn) are 4.08% and 15%.
On the same counts, the results for `Cc1cnc(CN(C)C2CCN(CCn3cc(C#N)cn3)C2)o1` (stereo not drawn) are 5.46% and 17.1%.
The like results for `Cn1cc(NC(=O)N2CCC(CN3CCCC3)CC2)ccc1=O` were, in that order, -3.79% and -22.6%.
As to `O=C(C1CC1)N1CC[C@H](O)[C@@H]1Cc1ccccc1`, the values for the Percent Effect in experiment [1] and in experiment [2] were -2% and 1.84%, respectively.
On the same counts, the results for `Cc1cnn(CCNCc2nc(Cc3ccccc3)no2)c1` are -1.23% and 25%.
The like results for `COc1ccccc1OCc1cc(C(=O)N2CC=CC2C(C)C)n[nH]1` (stereo not drawn) were, in that order, -0.752% and 15.8%.
Take `Cc1nc(C)n(CC2CCCN2Cc2ccn(-c3ccccc3)n2)n1` (stereo not drawn): the Percent Effect in experiment [1] was 0.0463%; in experiment [2], -14.6%.
The like results for `CS(=O)(=O)NCCCN1CCCC1c1ccccc1` (stereo not drawn) were, in that order, 2.4% and 10%.
On the same counts, the results for `CCc1nnc2n1CCN(C(=O)C(C)COCc1ccccc1)C2` (stereo not drawn) are 0.562% and 31.4%.
The like results for `COc1ccccc1CC1CCCN(CCC#N)C1` (stereo not drawn) were, in that order, -3.31% and 32.8%.
As to `NC[C@H]1CC[C@H](C(NC(=O)c2ccccc2)c2ccccn2)CC1` (stereo partly drawn), the Percent Effect is 1.63% in experiment [1] and -25.2% in experiment [2].
The like results for `N#Cc1ccccc1C(=O)N1C[C@H](CO)C[C@H](CN2CCCC2)C1` were, in that order, -4.69% and 0.715%.
On the same counts, the results for `Cc1ccc(CN2CCC(c3nnc(CN4CCCCC4)n3C)CC2)o1` are -1.53% and -7.9%.
The like results for `O=C(NC1CC1)[C@H]1C[C@@H]2CCN(CCc3ccccc3)C[C@H]2O1` were, in that order, 3.49% and -10.6%.
With `Cc1noc([C@@H]2CC[C@@H]3[C@@H](CCN3S(=O)(=O)c3cccnc3)O2)n1`, the Percent Effect in experiment [1] is 0.127%; in experiment [2], -18.4%.
`CC(C)N1CC(C(=O)NCc2ccnc(-n3cccn3)c2)CC1=O` (stereo not drawn): the Percent Effect is -0.3% in experiment [1] and -49.1% in experiment [2].
The like results for `CC(C)c1ncc2c(n1)CN(Cc1ccc(C(N)=O)cc1)CC2` were, in that order, -0.3% and -42.6%.
On the same counts, the results for `CN(C)c1ncccc1CNS(=O)(=O)c1ccccc1F` are 4.63% and -24.7%.
On the same counts, the results for `COc1c(C2CCCN2C(=O)c2csc(C(C)C)n2)c(C)nn1C` (stereo not drawn) are 5.31% and 4.42%.
As for `CCCn1nc2c(cc1=O)CN(CC(=O)Nc1nnc(C)s1)CC2`, the Percent Effect in experiment [1] is 8.7%; in experiment [2], -2.85%.
The like results for `Cc1cc(CN2CCN(C(=O)NCc3ccc(C)s3)CC2)no1` were, in that order, -8.25% and 0.0703%.
The like results for `Cc1noc(C)c1C(=O)NCC(C)N(C)C` (stereo not drawn) were, in that order, 1.84% and 30.6%.
For `COC[C@@]12CCO[C@@H]1CCN(C(=O)COc1ccccc1OC)C2`, the figures for the Percent Effect in experiment [1] and in experiment [2] were 4.72% and 19.5%, respectively.
On the same counts, the results for `O=C(NCCNC(=O)c1scnc1Cl)c1ccccc1` are 2.84% and -34.6%.
The like results for `COc1ccc(CCN2CCN(C(=O)c3scnc3C)CC2)cc1` were, in that order, 0.928% and 0.201%.
Turning to `CC(C)OCCN(Cc1cccc(O)c1)C1CCC(O)CC1` (stereo not drawn), the Percent Effect in experiment [1] is 3.29%; in experiment [2], -13.5%.
The like results for `CCc1ncc2c(n1)CN(Cc1nc(-c3ccccn3)no1)CC2` were, in that order, 0.141% and -30.2%.
On the same counts, the results for `CSc1ccccc1C(C(=O)O)N1CCN(Cc2ccccn2)CC1` (stereo not drawn) are -1.38% and 17.4%.
On the same counts, the results for `O=C(NCc1ccccc1)c1nnc2ccc(N3CCOCC3)cc2n1` are -1.02% and -21.5%.
In the case of `Cc1cc(N2CCC(c3nnc(CN(C)C)n3C3CC3)CC2)ccn1`, the results for the Percent Effect in experiment [1] and in experiment [2] were 5.21% and -33.5%, respectively.
On the same counts, the results for `Cc1nccc(CNC(=O)NCCOc2ccc(F)c(F)c2)n1` are -2.26% and -21%.
The like results for `CC(=O)Nc1ccc(CNC2CC(=O)N(Cc3cccc(F)c3)C2)cc1` (stereo not drawn) were, in that order, -2.06% and -10.3%.
On the same counts, the results for `CCO[C@@H]1CC[C@H]2[C@H]1OCCN2C(=O)C1CCOCC1` are -5.84% and 8.02%.
Regarding `CC1CN(Cc2nccn2C)CCN1c1ccc2nncn2n1` (stereo not drawn), the figures for the Percent Effect in experiment [1] and in experiment [2] were -6.07% and -28.7%, respectively.
`N#Cc1ccc(C(=O)NCCCNc2ccc(C(F)(F)F)cn2)cc1`: the values for the Percent Effect in experiment [1] and in experiment [2] were -4.52% and 28.9%, respectively.
The like results for `CS(=O)(=O)NC[C@]12COC[C@H]1CN(C(=O)Cc1ccccc1F)C2` were, in that order, 6.16% and -11.5%.
On the same counts, the results for `COc1nccc(N2CCN(Cc3ccc(C)cc3)C(=O)C2)c1C#N` are 3.98% and -64.8%.
The like results for `CCn1ccc(C(=O)NCCCN2CCOCC2)n1` were, in that order, 8.41% and -55.1%.
With `CC(C)C(NC(=O)N1CCN(c2ccc(Cl)cc2)CC1)C(=O)NC1CC1` (stereo not drawn), the Percent Effect is -3.72% in experiment [1] and 7.46% in experiment [2].
On the same counts, the results for `COCCN1CCN(Cc2cccc(OCC(N)=O)c2)CC1C` (stereo not drawn) are -6.54% and -6.57%.
On the same counts, the results for `CCc1cnc(CN2CCCC2c2noc(C3CC3)n2)o1` (stereo not drawn) are 2.19% and 19.7%.
On the same counts, the results for `CCOc1ccccc1C(CC(=O)Nc1ccc(C)cn1)NC(C)=O` (stereo not drawn) are -0.122% and 14.7%.
As to `CCOc1ccc(Cl)cc1C1CCCN1` (stereo not drawn), the Percent Effect in experiment [1] is 3.74%; in experiment [2], 5.67%.
The like results for `CCN1CC2(CC1=O)CN(Cc1cccs1)CCN(C(=O)C(C)C)C2` (stereo not drawn) were, in that order, -0.746% and 0.818%.
The like results for `CC1(C(=O)N2CCOCC2)CN(Cc2ccccn2)CCO1` (stereo not drawn) were, in that order, 8.77% and -6.1%.
The like results for `CC(C)OCCOCc1cccc(NC(=O)NCCn2ccnc2)c1` were, in that order, 2.56% and -31.1%.
